From PubChem BioAssay (Tox21)
Records with an inconclusive call do not appear. Activity calls are given as the source filed them. Unless noted, calls follow the shape of the dose curve; as a rule, active = well fitted curve in the direction sought with a large enough effect in the repeat runs; inconclusive = weak or mixed curves; inactive = no such curve, though single readings can be large; an effect the other way counts as inactive or inconclusive.

Tests used:
[1] = qHTS assay to identify small molecule agonists of the sonic hedgehog signaling (Shh) pathway (AID 1259368; calls by dose curve;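 also: NIH/3T3-derived 3T3Gli1-Luc cells carrying a stable Gli1-driven firefly luciferase reporter; series mostly up to about 92 µM; nearly all actives have a fitted effect of over 15% in size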)
Method in brief: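 Read-out: firefly luciferase luminescence from a Gli1 response element reporter stably integrated in NIH/3T3-derived 3T3Gli1-Luc cells, measured 30 min at room temperature after reagent addition. Compound exposure lasted 24 hr at 37 C, 5% CO2.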

[2] = biological target: Estrogen receptor beta (Homo sapiens) (UniProt Q92731); test: qHTS assay to identify small molecule agonists of the estrogen receptor beta (ER-beta) signaling pathway (AID 1259377; active = well fitted activation curve with a large enough effect in the signal ratio in the repeat runs, not every such curve was filed as active; the % refers to the signal ratio)
Estrogen receptor beta (Homo sapiens), sequence (Q92731 whole entry, looked up, the tested form may be a part): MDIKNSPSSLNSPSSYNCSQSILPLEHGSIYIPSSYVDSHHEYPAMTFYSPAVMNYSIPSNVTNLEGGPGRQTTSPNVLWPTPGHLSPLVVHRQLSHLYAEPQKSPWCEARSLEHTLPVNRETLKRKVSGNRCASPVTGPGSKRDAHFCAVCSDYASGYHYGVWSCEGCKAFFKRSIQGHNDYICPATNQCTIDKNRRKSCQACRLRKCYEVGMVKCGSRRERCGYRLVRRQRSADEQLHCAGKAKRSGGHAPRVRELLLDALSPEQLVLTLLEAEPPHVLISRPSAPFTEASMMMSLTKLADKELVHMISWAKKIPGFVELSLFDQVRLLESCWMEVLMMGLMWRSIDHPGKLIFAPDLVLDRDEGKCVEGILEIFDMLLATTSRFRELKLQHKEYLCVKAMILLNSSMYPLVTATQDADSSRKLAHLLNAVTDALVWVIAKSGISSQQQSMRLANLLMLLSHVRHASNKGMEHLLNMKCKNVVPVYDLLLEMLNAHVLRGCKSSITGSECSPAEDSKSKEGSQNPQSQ
Method in brief: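 Agonist mode cell assay in GripTite HEK293T cells expressing an ER-beta fusion that drives beta-lactamase from an Upstream Activator Sequence; 16 hr compound exposure at 37C, then 2 h LiveBLAzer B/G FRET substrate at room temperature, fluorescence read-out.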

[3] = biological target: Estrogen receptor beta (Homo sapiens) (UniProt Q92731); test: qHTS assay to identify small molecule antagonists of the estrogen receptor beta (ER-beta) signaling pathway (AID 1259378; active = well fitted inhibition curve with a large enough effect in the signal ratio in the repeat runs, not every such curve was filed as active; the % refers to the signal ratio)
Method in brief: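 ER-beta-UAS-bla HEK293T (GripTite) cells in 2% charcoal-stripped FBS medium were preincubated 6 hr at 37C, dosed with compound, then stimulated with 1 nM E2 (final) for 16 hr; beta-lactamase reporter read by B/G FRET fluorescence after 2 hr substrate loading.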

[4] = qHTS assay to identify small molecule agonists of the androgen receptor (AR) signaling pathway in the presence of an antagonist - cell viability counter screen (AID 1259379);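 also: MDA-kb2 human breast cancer cells carrying an MMTV luciferase reporter; series mostly up to about 92 µM; nearly all actives have a fitted effect of over 25% in size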
Method in brief: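 Viability counter screen: CellTiter-Fluor fluorescence, measured in the same wells as the luciferase read-out. MDA-kb2 cells, 3,000/well, with nilutamide at 3.0uM final and compounds at 15 concentrations, 16 hr at 37C, 0% CO2.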

[5] = qHTS assay to identify small molecule agonists of the estrogen receptor beta (ER-beta) signaling pathway - cell viability counter screen (AID 1259380); also: nearly all actives have a fitted effect of over 30% in size
Method in brief: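 Luminescence read-out (CellTiter-Glo, 30 min, room temp) taken in the same wells as the beta-lactamase reporter assay; ER-beta-UAS-bla HEK293T cells exposed to DMSO-dissolved compounds for 16 hr at 37C in 2% charcoal-stripped FBS medium.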

[6] = qHTS assay to identify small molecule antagonists of the estrogen receptor beta (ER-beta) signaling pathway - cell viability counter screen (AID 1259382); also: series mostly up to about 92 µM; nearly all actives have a fitted effect of over 55% in size
Method in brief: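 Luminescent ATP read-out (CellTiter-Glo, 30 min, RT) taken in the same wells as the bla reporter assay. HEK293T ER-beta-UAS-bla cells in 2% charcoal-stripped FBS were exposed to compounds with 1nM E2 for 16 hr at 37C.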

[7] = qHTS assay to identify small molecule agonists or antagonists of the thyroid stimulating hormone receptor (TSHR) signaling pathway - wild type cell line counter screen (AID 1259384; calls by dose curve)
Method in brief: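 Wild-type HEK293 cells were plated 18 h at 37 C/5% CO2, pin-dosed with compound plus Ro20-1724 medium, held 30 min at room temperature, then given cAMP-d2 and anti-cAMP-cryptate; fluorescence was read after 1 h. Fifteen concentrations, triplicate.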

[8] = biological target: Thyrotropin receptor (Homo sapiens) (UniProt P16473); test: qHTS assay to identify small molecule antagonists of the thyroid stimulating hormone receptor (TSHR) signaling pathway (AID 1259385; calls by dose curve; also: nearly all actives have a fitted effect of over 20% in size)
Thyrotropin receptor (Homo sapiens), sequence (P16473 whole entry, looked up): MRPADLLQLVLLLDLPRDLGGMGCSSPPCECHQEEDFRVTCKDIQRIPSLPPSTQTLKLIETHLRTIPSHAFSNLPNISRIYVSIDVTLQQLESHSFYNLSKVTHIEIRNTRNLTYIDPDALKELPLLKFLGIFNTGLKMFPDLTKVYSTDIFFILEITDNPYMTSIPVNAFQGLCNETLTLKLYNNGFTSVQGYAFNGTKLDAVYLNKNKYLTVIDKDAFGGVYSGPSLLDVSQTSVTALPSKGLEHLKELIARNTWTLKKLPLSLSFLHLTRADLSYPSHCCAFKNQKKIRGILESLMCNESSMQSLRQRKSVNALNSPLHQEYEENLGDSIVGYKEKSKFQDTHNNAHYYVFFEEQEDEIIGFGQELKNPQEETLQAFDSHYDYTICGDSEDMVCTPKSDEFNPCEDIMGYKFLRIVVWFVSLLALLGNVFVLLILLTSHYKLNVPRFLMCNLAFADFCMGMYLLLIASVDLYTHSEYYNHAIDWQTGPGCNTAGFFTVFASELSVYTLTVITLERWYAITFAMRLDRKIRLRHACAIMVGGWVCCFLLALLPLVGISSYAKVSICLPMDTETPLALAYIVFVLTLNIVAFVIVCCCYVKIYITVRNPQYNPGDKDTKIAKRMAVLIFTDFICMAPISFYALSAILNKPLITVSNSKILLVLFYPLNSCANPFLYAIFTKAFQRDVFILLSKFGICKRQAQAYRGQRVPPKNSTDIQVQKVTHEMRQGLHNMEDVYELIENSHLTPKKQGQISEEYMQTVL
Method in brief: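 TSHR-HEK293 cells were plated and held 18 h at 37C/5% CO2, then given compound plus Ro20-1724 and stimulated with TSH at 1.5 ng/mL final. After 30 min at room temperature, cAMP was detected with cAMP-d2/anti-cAMP-cryptate (1 h) by fluorescence.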

[9] = qHTS assay to identify small molecule agonists of the estrogen receptor alpha (ER-alpha) signaling pathway in the presence of an antagonist - cell viability counter screen (AID 1259386);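 also: series mostly up to about 92 µM; cells exposed to compounds for 22 h at 37 °C before the viability read; nearly all actives have a fitted effect of over 30% in size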
Method in brief: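 Read-out: CellTiter-Fluor fluorescence after 1hr reagent incubation, measured in the same wells as the luciferase readout. VM7Luc4E2 cells were exposed to 15 compound concentrations with 10.0nM ICI-182,780 for 22hr at 37C.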

[10] = biological target: Progesterone receptor (Homo sapiens) (UniProt P06401); test: qHTS assay to identify small molecule agonists of the progesterone receptor (PR) signaling pathway (AID 1346784; calls by dose curve; also: nearly all actives have a fitted effect of over 30% in size)
Progesterone receptor (Homo sapiens), sequence (P06401 whole entry, looked up): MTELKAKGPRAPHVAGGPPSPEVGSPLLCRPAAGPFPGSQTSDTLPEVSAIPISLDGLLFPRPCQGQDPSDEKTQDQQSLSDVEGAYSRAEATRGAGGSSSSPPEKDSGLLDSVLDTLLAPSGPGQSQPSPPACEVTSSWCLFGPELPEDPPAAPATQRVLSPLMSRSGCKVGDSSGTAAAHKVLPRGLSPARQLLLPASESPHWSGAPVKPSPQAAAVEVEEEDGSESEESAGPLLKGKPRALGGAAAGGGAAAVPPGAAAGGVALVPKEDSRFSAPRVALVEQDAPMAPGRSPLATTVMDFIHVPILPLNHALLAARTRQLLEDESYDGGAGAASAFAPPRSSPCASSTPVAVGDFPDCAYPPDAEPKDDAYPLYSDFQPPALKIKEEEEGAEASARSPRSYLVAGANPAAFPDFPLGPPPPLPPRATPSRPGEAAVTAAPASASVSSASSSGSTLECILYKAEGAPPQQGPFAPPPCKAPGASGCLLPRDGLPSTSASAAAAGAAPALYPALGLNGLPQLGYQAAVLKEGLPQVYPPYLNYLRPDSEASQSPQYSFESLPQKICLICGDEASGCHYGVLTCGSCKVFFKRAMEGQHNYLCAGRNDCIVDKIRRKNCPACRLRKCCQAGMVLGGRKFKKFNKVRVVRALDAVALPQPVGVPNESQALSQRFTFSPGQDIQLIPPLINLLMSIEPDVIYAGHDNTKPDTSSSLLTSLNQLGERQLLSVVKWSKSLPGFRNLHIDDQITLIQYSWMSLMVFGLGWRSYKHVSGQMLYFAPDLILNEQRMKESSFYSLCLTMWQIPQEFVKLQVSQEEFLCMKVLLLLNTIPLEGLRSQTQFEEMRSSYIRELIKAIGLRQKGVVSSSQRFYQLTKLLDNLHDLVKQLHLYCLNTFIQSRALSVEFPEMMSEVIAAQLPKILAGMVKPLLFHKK
Method in brief: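 Cells (PR-UAS-bla HEK 293T, GripTite) were plated in assay medium containing 2% charcoal-stripped FBS and incubated 6 hr. Test compounds in DMSO were added for 16 hr at 37C. FRET substrate was then loaded for 2 hr at room temperature before fluorescence reading.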

[11] = qHTS assay to identify small molecule antagonists of the progesterone receptor (PR) signaling pathway - cell viability counter screen (AID 1346798); also: series mostly up to about 92 µM; nearly all actives have a fitted effect of over 50% in size
Method in brief: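 Counter screen for cytotoxicity: viability of PR-UAS-bla HEK293T cells was measured with CellTiter-Glo luminescence following 16 hr compound exposure in the presence of R5020.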

[12] = qHTS assay to identify small molecule agonists of the progesterone receptor (PR) signaling pathway - cell viability counter screen (AID 1346799; calls by dose curve; also: nearly all actives have a fitted effect of over 45% in size)
Method in brief: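 Cells (PR-UAS-bla HEK293T) are plated at 3,000/well in 2% charcoal-stripped FBS medium, rested 6 hr, dosed and incubated 16 hr at 37C. CellTiter-Glo is then added and luminescence measured after 30 min at room temperature.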

[13] = qHTS assay to identify small molecule antagonists of the TGF-beta/Smad signaling pathway - cell viability counter screen (AID 1346824); also: nearly all actives have a fitted effect of over 50% in size
Method in brief: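 SBE-bla HEK 293T cells were plated overnight at 37 C, then given compounds in DMSO plus TGF-beta1 (added as 0.25 ng/mL solution) for 5 hr. After the bla read, CellTiter-Glo was added to the same wells and luminescence read after 30 min at room temperature.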

[14] = biological target: Thyrotropin-releasing hormone receptor (Homo sapiens) (UniProt P34981); test: qHTS assay to identify small molecule antagonists of the thyrotropin-releasing hormone receptor (TRHR) signaling pathway (AID 1346877; active = well fitted inhibition curve with a large enough effect in the repeat runs, not every such curve was filed as active; also: series mostly up to about 51 µM)
Thyrotropin-releasing hormone receptor (Homo sapiens), sequence (P34981 whole entry, looked up): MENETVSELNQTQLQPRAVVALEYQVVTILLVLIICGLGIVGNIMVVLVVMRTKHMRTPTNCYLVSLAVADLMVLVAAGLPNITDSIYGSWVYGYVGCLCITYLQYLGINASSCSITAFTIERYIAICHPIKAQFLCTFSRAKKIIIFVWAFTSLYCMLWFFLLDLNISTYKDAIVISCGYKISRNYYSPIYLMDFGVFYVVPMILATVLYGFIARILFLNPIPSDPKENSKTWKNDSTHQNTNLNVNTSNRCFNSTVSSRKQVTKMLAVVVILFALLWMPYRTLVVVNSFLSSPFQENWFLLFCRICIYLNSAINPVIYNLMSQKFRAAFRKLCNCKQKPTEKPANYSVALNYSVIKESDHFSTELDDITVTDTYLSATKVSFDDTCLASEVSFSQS
Method in brief: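 HEK293/TRHR cells, 18 h, 37 °C; Ca2+ dye 2 h; cpd 5 min RT; TRH 1 nM final; fluorescence read 3 min, 1 s intervals; 15 concs, triplicate.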

[15] = biological target: Estrogen receptor (Homo sapiens) (UniProt P03372); test: qHTS assay to identify small molecule agonists of the estrogen receptor alpha (ER-alpha) signaling pathway in the presence of an antagonist (AID 1259383; calls by dose curve; also: top concentration of the series differs between compounds; nearly all actives have a fitted effect of over 15% in size)
Estrogen receptor (Homo sapiens), sequence (P03372 whole entry, looked up): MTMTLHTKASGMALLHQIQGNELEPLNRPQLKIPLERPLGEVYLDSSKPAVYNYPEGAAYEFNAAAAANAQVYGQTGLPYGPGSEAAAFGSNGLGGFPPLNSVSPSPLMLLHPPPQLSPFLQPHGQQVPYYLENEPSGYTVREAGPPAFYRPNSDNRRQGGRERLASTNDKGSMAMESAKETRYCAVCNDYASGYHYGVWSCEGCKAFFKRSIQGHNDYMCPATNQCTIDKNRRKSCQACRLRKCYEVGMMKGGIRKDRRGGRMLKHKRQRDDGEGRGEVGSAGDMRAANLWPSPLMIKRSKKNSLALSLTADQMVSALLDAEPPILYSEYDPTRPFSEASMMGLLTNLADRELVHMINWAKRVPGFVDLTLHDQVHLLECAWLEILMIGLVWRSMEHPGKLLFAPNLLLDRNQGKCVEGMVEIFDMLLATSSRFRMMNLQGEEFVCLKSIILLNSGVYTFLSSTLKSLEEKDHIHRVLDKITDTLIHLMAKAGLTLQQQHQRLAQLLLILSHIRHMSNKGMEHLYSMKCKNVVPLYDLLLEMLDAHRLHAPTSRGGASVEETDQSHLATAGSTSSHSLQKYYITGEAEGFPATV
Method in brief: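 Luciferase luminescence (ONE-Glo, 30min at room temperature) measured in VM7Luc4E2 cells after 22hr compound exposure at 15 concentrations, with 10.0nM ICI-182,780 final present; cells express endogenous ER-alpha and carry four EREs upstream of luciferase.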

[16] = biological target: Progesterone receptor (Homo sapiens) (UniProt P06401); test: qHTS assay to identify small molecule antagonists of the progesterone receptor (PR) signaling pathway (AID 1346795; active = well fitted inhibition curve with a large enough effect in the signal ratio in the repeat runs, not every such curve was filed as active; the % refers to the signal ratio)
Method in brief: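 Antagonist mode: compounds tested against 1 nM (final) promegestone stimulation in HEK293T cells expressing PR-UAS-bla reporter, 16 hr at 37C, 5% CO2; beta-lactamase activity detected via B/G FRET substrate after 2 hr at room temperature.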

[17] = qHTS assay to identify small molecule agonists of the TGF-beta/Smad signaling pathway - cell viability counter screen (AID 1346829); also: top concentration of the series differs between compounds; nearly all actives have a fitted effect of over 45% in size
Method in brief: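 In parallel with the Smad reporter read, viability of HEK 293T cells stably carrying SBE-bla is quantified by ATP luminescence following 5 hr compound treatment.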

[18] = qHTS assay to identify small molecule antagonists of the sonic hedgehog signaling (Shh) pathway (AID 1259369; calls by dose curve; also: nearly all actives have a fitted effect of over 45% in size)
Method in brief: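 Luminescence readout: firefly Luc under Gli1 response element in 3T3Gli1-Luc cells (NIH/3T3 clone). Antagonist mode, stimulation by conditioned medium; compound exposure 24hr at 37 C, 5% CO2.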

[19] = qHTS assay to identify small molecule agonists of the TGF-beta/Smad signaling pathway (AID 1346859; active = well fitted activation curve with a large enough effect in the signal ratio in the repeat runs, not every such curve was filed as active; the % refers to the signal ratio; also: series mostly up to about 77 µM)
Method in brief: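 Reporter line: HEK 293T with stably integrated SBE-controlled beta-lactamase. Compound exposure lasts 5 hr at 37 C and 5% CO2; substrate loading follows for 2 hr at room temperature, with emission read at 460 and 530 nm.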

[20] = biological target: Androgen receptor (Homo sapiens) (UniProt P10275); test: qHTS assay to identify small molecule agonists of the androgen receptor (AR) signaling pathway in the presence of an antagonist (AID 1259381; calls by dose curve; also: nearly all actives have a fitted effect of over 15% in size)
Androgen receptor (Homo sapiens), sequence (P10275 whole entry, looked up): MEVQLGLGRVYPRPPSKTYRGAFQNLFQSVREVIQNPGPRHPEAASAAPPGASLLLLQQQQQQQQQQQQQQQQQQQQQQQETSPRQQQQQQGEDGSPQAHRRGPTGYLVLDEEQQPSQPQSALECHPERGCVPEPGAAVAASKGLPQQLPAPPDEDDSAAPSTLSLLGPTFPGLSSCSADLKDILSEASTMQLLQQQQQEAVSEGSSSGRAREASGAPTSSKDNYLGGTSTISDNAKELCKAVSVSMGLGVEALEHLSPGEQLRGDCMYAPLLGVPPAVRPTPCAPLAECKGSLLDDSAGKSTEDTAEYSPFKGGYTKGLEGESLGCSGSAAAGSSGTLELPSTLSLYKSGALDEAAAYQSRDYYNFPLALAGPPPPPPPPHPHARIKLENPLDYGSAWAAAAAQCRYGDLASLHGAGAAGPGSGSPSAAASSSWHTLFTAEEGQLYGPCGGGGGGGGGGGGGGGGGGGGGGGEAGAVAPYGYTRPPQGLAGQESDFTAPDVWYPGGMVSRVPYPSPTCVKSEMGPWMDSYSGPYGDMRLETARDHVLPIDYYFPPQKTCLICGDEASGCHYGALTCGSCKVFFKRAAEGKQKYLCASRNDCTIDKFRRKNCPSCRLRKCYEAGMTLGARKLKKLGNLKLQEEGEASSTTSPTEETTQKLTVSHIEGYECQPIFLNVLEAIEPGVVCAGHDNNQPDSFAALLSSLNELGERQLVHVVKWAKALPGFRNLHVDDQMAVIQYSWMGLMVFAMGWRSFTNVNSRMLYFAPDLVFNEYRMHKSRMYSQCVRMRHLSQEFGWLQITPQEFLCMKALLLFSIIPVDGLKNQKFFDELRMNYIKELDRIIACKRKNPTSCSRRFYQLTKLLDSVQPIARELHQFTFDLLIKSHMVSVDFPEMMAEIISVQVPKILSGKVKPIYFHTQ
Method in brief: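 Luciferase read-out (ONE-Glo, 30min room temperature) in MDA-kb2 MMTV-reporter cells; agonist mode run in presence of AR antagonist nilutamide, 3.0uM final. Compounds tested as 15-point series, 16hr exposure at 37C, 0% CO2.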
% is scaled to controls: 0 for no effect and ±100 for the full control effect.

Cc1c(-c2cccnc2)c2ccccc2n1CCCCC(=O)O
inactive: Potency [1] | Potency [2] | Potency [3] | Potency [4] | Potency [5] | Potency [6] | outcome [7] | Potency [8] | Potency [9] | Potency [10] | Potency [11] | Potency [12] | outcome [13] | outcome [14]

O=C(O)c1ccc2c(c1)nc(C(=O)NC1CCN(C3CC3)CC1)n2Cc1cc(-c2ccc(Cl)s2)on1
inactive: activity change [1] -5.1% [at 18.9 µM, stronger effect = higher value] | activation [2] -4.72% [at 19 µM] | activity, negative = inhibition [3] 18.6% [at 19 µM] | activity change, negative = cytotoxicity [4] 2.61% [at 19 µM] | activity change, negative = cytotoxicity [6] -12.8% [at 19 µM] | activation [15] 1.43% [at 19 µM] | cAMP activity change [7] 1.96% [at 18.9 µM] | activity change, negative = inhibition [8] 2.44% [at 19 µM] | activity change, negative = cytotoxicity [9] 7.53% [at 19 µM] | activation [10] 1.53% [at 19 µM] | activity change, negative = inhibition [16] -15.4% [at 18.9 µM] | activity change, negative = cytotoxicity [11] -14.4% [at 18.9 µM] | activity change, negative = cytotoxicity [12] -20.4% [at 19 µM] | viability change, negative = cytotoxic [13] 0.205% [at 15.8 µM] | activity change, negative = cytotoxicity [17] 20.2% [at 15.8 µM] | activity, negative = inhibition [14] 0.0336% [at 10.5 µM]

COC(=O)C(C)(C)C
inactive: Potency [1] | Potency [18] | Potency [6] | outcome [7] | Potency [8] | Potency [9] | Potency [16] | outcome [13] | outcome [17] | outcome [19] | outcome [14]

O=C(O)c1ccc(O)c(O)c1
inactive: Potency [1] | Potency [2] | Potency [3] | Potency [4] | Potency [5] | Potency [20] | Potency [6] | Potency [15] | outcome [7] | Potency [8] | Potency [9] | Potency [16] | Potency [11] | outcome [13] | outcome [17] | outcome [19] | outcome [14]

Cc1cc(C)c(C)c(O)c1
inactive: Potency [1] | Potency [18] | Potency [5] | Potency [6] | Potency [15] | outcome [7] | Potency [8] | Potency [9] | Potency [10] | Potency [11] | outcome [13] | outcome [19] | outcome [14]

CCOc1ccc(NC(C)=O)cc1N
inactive: Potency [1] | Potency [2] | Potency [3] | Potency [4] | Potency [20] | Potency [6] | Potency [15] | outcome [7] | Potency [9] | Potency [10] | Potency [12] | outcome [13] | outcome [17] | outcome [19]
